The panel holds about 79,000 compounds, 15% with a hit somewhere; the sample as a whole holds those more often. Activity calls are given as the source filed them. Rule as the data show it: active = growth inhibition above about 70%; inactive = the rest.
Tests used:
[1] = NCI Yeast Anticancer Drug Screen. Data for the rad52 strain (AID 147);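 also: 0% = growth of vehicle-treated control cultures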; conditions: S. cerevisiae rad52 mutant growth inhibition, hits give high values
Outline: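 Compounds are applied to a genetically defined yeast strain lacking normal DNA damage repair, and inhibition of growth is expressed relative to cultures given vehicle only.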

[2] = NCI Yeast Anticancer Drug Screen. Data for the wt1 strain (AID 149);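 also: 0% = growth of vehicle-treated wt1 cultures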; conditions: S. cerevisiae wt1 strain (SPY 50644) growth inhibition, hits give high values
Outline: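 Vehicle-normalised growth inhibition; strain wt1; compound exposure.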

[3] = NCI Yeast Anticancer Drug Screen. Data for the rad50EPP+ strain (AID 151);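 also: 0% = growth of vehicle-treated control cultures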; conditions: S. cerevisiae rad50 mutant strain, hits give high values
Outline: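 Compounds were applied to the rad50EPP+ yeast strain, which bears a defined DNA repair alteration, and growth inhibition was determined relative to vehicle-treated cultures.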

[4] = NCI Yeast Anticancer Drug Screen. Data for the mgt1 strain (AID 153); conditions: S. cerevisiae mgt1 mutant growth inhibition, hits give high values
Outline: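 Strain: mgt1 yeast, one of a set carrying defined DNA damage repair or cell cycle control alterations. Compound-treated growth compared with vehicle.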

[5] = NCI Yeast Anticancer Drug Screen. Data for the rad50 strain (AID 155);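 also: 0% = growth of vehicle-only cultures of the same strain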; conditions: S. cerevisiae rad50 strain growth inhibition, hits give high values
Outline: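 A DNA repair-deficient yeast mutant serves as the test organism; compound-induced growth inhibition is calculated against vehicle-treated cells.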

[6] = NCI Yeast Anticancer Drug Screen. Data for the mec2-1 strain (AID 157); conditions: S. cerevisiae mec2-1 strain, hits give high values
Outline: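 Strain: mec2-1 (DNA repair/cell cycle alteration). Compound exposure, then growth measured; inhibition expressed relative to vehicle.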

[7] = NCI Yeast Anticancer Drug Screen. Data for the rad14 strain (AID 159);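 also: 0% = growth of vehicle-treated control cultures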; conditions: S. cerevisiae rad14 strain growth inhibition, hits give high values
Outline: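 Vehicle-treated cultures served as the baseline for growth inhibition of a DNA repair-mutant yeast strain exposed to each compound.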

[8] = NCI Yeast Anticancer Drug Screen. Data for the sgs1 mgt1 strain (AID 161);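 also: 0% = growth of cultures given vehicle only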; conditions: S. cerevisiae sgs1 mgt1 strain, hits give high values
Outline: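 Test agents were incubated with a DNA-repair-mutant yeast strain. Growth was then read and compared against vehicle-treated controls.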

[9] = NCI Yeast Anticancer Drug Screen. Data for the CLN2oe strain (AID 163);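 also: 0% = growth of vehicle-only control cultures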; conditions: S. cerevisiae CLN2oe strain, hits give high values
Outline: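 Growth of a genetically modified yeast strain is measured after compound exposure and compared with cultures given vehicle alone.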

[10] = NCI Yeast Anticancer Drug Screen. Data for the cln2 rad14 strain (AID 165);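 also: 0% = growth equal to vehicle treated cultures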; conditions: S. cerevisiae cln2 rad14 strain, hits give high values
Outline: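 Compounds are applied to the cln2 rad14 yeast strain, and growth is then compared with that of vehicle-treated cultures to give inhibition.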

[11] = NCI Yeast Anticancer Drug Screen. Data for the bub3 strain (AID 167); conditions: S. cerevisiae bub3 mutant strain, hits give high values
Outline: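 Inhibition values come from growth of compound-treated mutant yeast normalised to vehicle-treated controls.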

[12] = NCI Yeast Anticancer Drug Screen. Data for the wt2 strain (AID 169);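 also: 0% = growth of vehicle-treated yeast cultures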; conditions: S. cerevisiae wt2 strain growth inhibition, hits give high values
Outline: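 This strain belongs to a panel of yeast strains with defined genetic alterations in DNA damage repair or cell cycle control. Compounds are applied, and growth inhibition is measured against vehicle-treated cultures.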

[13] = NCI Yeast Anticancer Drug Screen. Data for the mlh1 strain (AID 171);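 also: 0% = growth of vehicle-treated control cultures of the same strain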; conditions: S. cerevisiae mlh1 strain growth inhibition, hits give high values
Outline: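 Growth of the mutant yeast strain after compound exposure, expressed as inhibition relative to vehicle-only controls.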

[14] = NCI Yeast Anticancer Drug Screen. Data for the sgs1 strain (AID 173);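 also: 0% = growth of vehicle-only control cultures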; conditions: S. cerevisiae sgs1 mutant, hits give high values
Outline: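 Growth of a yeast strain bearing a defined genetic alteration is measured after compound treatment. Inhibition is expressed relative to vehicle-only controls.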

[15] = NCI Yeast Anticancer Drug Screen. Data for the mlh1 rad18 strain (AID 175); conditions: S. cerevisiae mlh1 rad18 strain growth inhibition, hits give high values
Outline: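 Read-out is yeast growth inhibition, calculated against vehicle-only controls. The compound was applied to a strain engineered with DNA damage repair alterations.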

[16] = NCI Yeast Anticancer Drug Screen. Data for the rad18 strain (AID 177); conditions: S. cerevisiae rad18 mutant growth inhibition, hits give high values
Outline: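 Growth of the mutant yeast strain after compound exposure, normalised to vehicle-only cultures.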

[17] = at 5.0 µM (retest, dose inferred, filed as 0.5)
[18] = at 50.0 µM (retest, dose inferred, filed as 5.0)

Measured: growth inhibition

CCOP(=S)(S)OCC.[Pd]
inactive: [1]; at 1.2 µM 5% | [1]; at 3.7 µM 45% | [2]; at 1.2 µM 2% | [2]; at 3.7 µM 55% | [3]; at 1.2 µM 0% | [3]; at 3.7 µM 11% | [3]; at 11.0 µM 24% | [3]; at 33.0 µM 20% | [3]; at 100.0 µM 8% | [4]; at 1.2 µM -2% | [4]; at 3.7 µM 17% | [4]; at 11.0 µM 68% | [5]; at 1.2 µM 12% | [5]; at 3.7 µM 57% | [5]; [17] 67% | [5]; [18] 32% | [6]; at 1.2 µM 10% | [6]; at 3.7 µM 67% | [6]; [18] 51% | [6]; at 50.0 µM 67.9% | [7]; at 1.2 µM 0% | [7]; at 3.7 µM 17% | [7]; at 11.0 µM 60% | [8]; [17] 57% | [8]; [18] 36% | [9]; at 1.2 µM -3% | [9]; at 3.7 µM 20% | [9]; at 11.0 µM 59% | [10]; [17] 23% | [10]; [18] 9% | [11]; at 1.2 µM 6% | [11]; at 3.7 µM 63% | [12]; at 1.2 µM -2% | [12]; at 3.7 µM 59% | [13]; at 1.2 µM 4% | [13]; at 3.7 µM 56% | [14]; at 1.2 µM 13% | [15]; [18] 56% | [16]; at 1.2 µM 15%
active: [1]; at 11.0 µM 75% | [1]; at 33.0 µM 82% | [1]; at 100.0 µM 80% | [2]; at 11.0 µM 93% | [2]; at 33.0 µM 89% | [2]; at 100.0 µM 83% | [4]; at 33.0 µM 82% | [4]; at 100.0 µM 82% | [5]; at 11.0 µM 95% | [5]; at 33.0 µM 91% | [5]; at 50.0 µM 79.4% | [5]; at 100.0 µM 92% | [6]; [17] 80% | [6]; at 11.0 µM 95% | [6]; at 33.0 µM 87% | [6]; at 100.0 µM 85% | [7]; at 33.0 µM 75% | [7]; at 100.0 µM 75% | [8]; at 50.0 µM 76.1% | [9]; at 33.0 µM 76% | [9]; at 100.0 µM 77% | [10]; at 50.0 µM 76.5% | [11]; [17] 84% | [11]; at 11.0 µM 94% | [11]; at 33.0 µM 90% | [11]; [18] 86% | [11]; at 50.0 µM 80.9% | [11]; at 100.0 µM 83% | [12]; at 11.0 µM 95% | [12]; at 33.0 µM 91% | [12]; at 100.0 µM 85% | [13]; at 11.0 µM 94% | [13]; at 33.0 µM 88% | [13]; at 100.0 µM 84% | [14]; at 3.7 µM 77% | [14]; at 11.0 µM 95% | [14]; at 33.0 µM 93% | [14]; at 100.0 µM 88% | [15]; [17] 83% | [15]; at 50.0 µM 79.5% | [16]; at 3.7 µM 86% | [16]; at 11.0 µM 98% | [16]; at 33.0 µM 96% | [16]; at 100.0 µM 93%

C[N+](C)(C)CC1CCCC(C[N+](C)(C)C)C1=O (stereo not drawn)
active: [1]; at 100.0 µM 96% | [2]; at 100.0 µM 98% | [3]; at 100.0 µM 99% | [4]; at 100.0 µM 99% | [5]; at 50.0 µM 91.8% | [5]; at 100.0 µM 99% | [6]; at 50.0 µM 99.8% | [6]; at 100.0 µM 98% | [7]; at 100.0 µM 99% | [11]; at 50.0 µM 89.2% | [11]; at 100.0 µM 99%
inactive: [1]; at 1.2 µM 0% | [1]; at 3.7 µM 1% | [1]; at 11.0 µM 9% | [1]; at 33.0 µM 34% | [2]; at 1.2 µM -1% | [2]; at 3.7 µM 3% | [2]; at 11.0 µM -1% | [2]; at 33.0 µM 13% | [3]; at 1.2 µM -3% | [3]; at 3.7 µM 3% | [3]; at 11.0 µM 13% | [3]; at 33.0 µM 64% | [4]; at 1.2 µM 0% | [4]; at 3.7 µM 2% | [4]; at 11.0 µM 5% | [4]; at 33.0 µM 27% | [5]; at 1.2 µM 2% | [5]; at 3.7 µM -18% | [5]; [17] 1% | [5]; at 11.0 µM 37% | [5]; at 33.0 µM 63% | [5]; [18] 35% | [6]; at 1.2 µM 1% | [6]; at 3.7 µM 5% | [6]; [17] 6% | [6]; at 11.0 µM 10% | [6]; at 33.0 µM 25% | [6]; [18] -19% | [7]; at 1.2 µM -1% | [7]; at 3.7 µM 0% | [7]; at 11.0 µM 8% | [7]; at 33.0 µM 38% | [8]; [17] 3% | [8]; [18] 50% | [8]; at 50.0 µM 68.3% | [9]; at 1.2 µM 0% | [9]; at 3.7 µM 1% | [9]; at 11.0 µM 6% | [9]; at 33.0 µM 12% | [9]; at 100.0 µM 24% | [10]; [17] 6% | [10]; [18] 21% | [10]; at 50.0 µM 25.5% | [11]; at 1.2 µM -1% | [11]; at 3.7 µM 4% | [11]; [17] -45% | [11]; at 11.0 µM 4% | [11]; at 33.0 µM 44% | [11]; [18] 41%

From PubChem BioAssay (NCI)
